The text below walks through data of PubChem BioAssay (NCI).

Structures are written as SMILES. The panel holds about 83,000 compounds, 20% with a hit somewhere; the sample as a whole holds those more often.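 Percent growth is the endpoint: 0 to 100 indicates growth inhibition (40 means 60% inhibition), 0 means no net growth, and negative values indicate cell death.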 A number with no mark means an inactive call. Active and inactive are the calls of the source. How the source made its calls: active means growth percent below 10; inactive means the rest.

Among the test systems are SK-MEL-2 melanoma; EKVX NSCLC; SN12C renal; UO-31 renal; TK-10 renal; ACHN renal; CAKI-1 renal; A498 renal; CCRF-CEM leukemia; MOLT-4 leukemia; SR leukemia; RPMI-8226 leukemia; OVCAR-8 ovarian; OVCAR-5 ovarian; OVCAR-4 ovarian; SK-OV-3 ovarian; OVCAR-3 ovarian; HS 578T breast; NCI/ADR-RES ovarian; IGROV1 ovarian.
Assay in all cases: NCI-60 one-dose screen, 48 h (100 = growth as untreated, 0 = no growth, -100 = all killed)
Common to all, as to conditions: 10 µM unless noted

Turning to `COc1ccc(C(=O)COc2cccc(/C=C3\CSc4ccccc4C3=O)c2)cc1`, the growth in the assay with SK-MEL-2 melanoma is -30.9% (active); in the assay with EKVX NSCLC it was 70.7%; in the assay on SN12C renal, 29.6%; with UO-31 renal, 18%; with TK-10 renal it was -5.8% (active); with ACHN renal, -35.8% (active). For the same molecule, the growth with CAKI-1 renal was -47.9% (active); in the assay with A498 renal, 85.4%; with CCRF-CEM leukemia, -62.2% (active); in the assay on MOLT-4 leukemia, -65.7% (active); in the assay with SR leukemia, -65.1% (active); in the assay with RPMI-8226 leukemia it was -62.4% (active). Moreover, the growth with OVCAR-8 ovarian was 6.51% (active); with OVCAR-5 ovarian, 32.4%; in the assay with OVCAR-4 ovarian it was 84.4%; in the assay with SK-OV-3 ovarian, 108%; in the assay with OVCAR-3 ovarian it was 64.4%; in the assay on HS 578T breast it was -11.1% (active). In addition, the growth in the assay on NCI/ADR-RES ovarian is 15.1%.

Turning to `CC(C)(C)CC(C)(C)c1ccc(OCCOCC[N+](C)(C)Cc2ccccc2)cc1`, the growth with SK-MEL-2 melanoma was -69.4% (active); in the assay with EKVX NSCLC, 22.3%; in the assay on SN12C renal, -29.2% (active); in the assay on UO-31 renal it was 86.1%; in the assay with TK-10 renal, -0.335% (active); in the assay with ACHN renal, 73.2%. Also, the growth in the assay on CAKI-1 renal is 97.3%; in the assay on A498 renal, 17.7%; in the assay on CCRF-CEM leukemia, -25.8% (active); in the assay on MOLT-4 leukemia, -20% (active); in the assay with SR leukemia, -50.8% (active); with RPMI-8226 leukemia, -60.3% (active). The growth in the assay with OVCAR-8 ovarian is -65.7% (active); in the assay with OVCAR-5 ovarian, 29.6%; in the assay on OVCAR-4 ovarian it was -16% (active); in the assay on IGROV1 ovarian, -45.9% (active); in the assay with OVCAR-3 ovarian it was -35% (active); in the assay on HS 578T breast, 26.1%. Besides, in the assay with NCI/ADR-RES ovarian, the growth was 112%.

For `O=C(CN(C(=O)Cn1c(=O)n2nnnc2c2ccccc21)c1ccccc1C(F)(F)F)Nc1ccc(C(F)(F)F)cc1`, the growth was 105% with SK-MEL-2 melanoma; 101% in the assay with EKVX NSCLC; 100% in the assay with SN12C renal; 81.1% with UO-31 renal; 111% in the assay on TK-10 renal; 102% with ACHN renal. The growth was 99.2% with CAKI-1 renal; 116% in the assay with A498 renal; 107% in the assay with CCRF-CEM leukemia; 104% in the assay on MOLT-4 leukemia; 111% in the assay on SR leukemia; 103% with RPMI-8226 leukemia. Besides, the growth in the assay on OVCAR-8 ovarian is 100%; in the assay with OVCAR-5 ovarian, 106%; in the assay on OVCAR-4 ovarian it was 97.1%; in the assay with SK-OV-3 ovarian it was 103%; in the assay on OVCAR-3 ovarian, 110%; with HS 578T breast, 103%. The growth in the assay with NCI/ADR-RES ovarian was 106%.

Regarding `COc1ccc(C(=O)COc2ccc(/C=C3\COc4ccc(OC)cc4C3=O)cc2)cc1`, the growth in the assay on SK-MEL-2 melanoma was 68.1%; in the assay on EKVX NSCLC, 103%; in the assay on SN12C renal, 100%; in the assay on UO-31 renal, 85.8%; in the assay on TK-10 renal, 105%; in the assay on ACHN renal, 99.8%. In addition, the growth in the assay on CAKI-1 renal was 99.1%; in the assay on A498 renal, 100%; with CCRF-CEM leukemia, 7.46% (active); in the assay on MOLT-4 leukemia, 55.5%; in the assay with SR leukemia, 2.54% (active); in the assay on RPMI-8226 leukemia, -5.51% (active). Further, the growth is 44.3% in the assay with OVCAR-8 ovarian; 108% in the assay with OVCAR-5 ovarian; 92.1% with OVCAR-4 ovarian; 105% with SK-OV-3 ovarian; 104% with OVCAR-3 ovarian; 81.7% in the assay with HS 578T breast. In the assay on NCI/ADR-RES ovarian, the growth is 80.7%.

Take `O=[N+]([O-])c1ccc(Nc2nc(NCCN3CCOCC3)ncc2[N+](=O)[O-])cc1`: the growth in the assay on SK-MEL-2 melanoma is 93.7%; in the assay with EKVX NSCLC it was 88.2%; with SN12C renal, 90.2%; in the assay on UO-31 renal it was 63.9%; in the assay with TK-10 renal, 76.5%; in the assay on ACHN renal it was 80.9%. For the same molecule, the growth is 56.7% with CAKI-1 renal; 79.1% with A498 renal; 98.1% in the assay on CCRF-CEM leukemia; 103% in the assay on MOLT-4 leukemia; 107% in the assay on SR leukemia; 100% in the assay on RPMI-8226 leukemia. Moreover, the growth is 99.5% in the assay on OVCAR-8 ovarian; 98.6% with OVCAR-5 ovarian; 85.4% in the assay with OVCAR-4 ovarian; 81% in the assay with IGROV1 ovarian; 102% with OVCAR-3 ovarian; 89.8% in the assay with NCI/ADR-RES ovarian.

In the case of `Cc1ccc2c(C(C[N+](=O)[O-])c3ccco3)c(-c3ccccc3)[nH]c2c1` (stereo unspecified), the growth is 9.58% (active) in the assay with SK-MEL-2 melanoma; 39.8% in the assay with EKVX NSCLC; 39.1% with SN12C renal; 38.9% in the assay on UO-31 renal; 64.2% in the assay on TK-10 renal; 30.6% in the assay on ACHN renal. For the same molecule, the growth in the assay on CAKI-1 renal was 23.8%; in the assay with A498 renal it was 12.3%; with CCRF-CEM leukemia, 14.4%; with MOLT-4 leukemia, 21%; in the assay with SR leukemia it was 24%; with RPMI-8226 leukemia, 27.4%. Also, the growth in the assay on OVCAR-8 ovarian is 48.1%; in the assay with OVCAR-5 ovarian it was 54.9%; in the assay on SK-OV-3 ovarian, 21.7%; in the assay on IGROV1 ovarian, 29%; in the assay with OVCAR-3 ovarian, 14.2%; in the assay with HS 578T breast, 16.2%. Also, the growth with NCI/ADR-RES ovarian was 7.41% (active).

For the molecule `O=C1c2cc3c(cc2-c2c1c1ccc(F)cc1c(=O)n2C[C@H](O)[C@H](O)[C@H](O)CO)OCO3`, the growth with SK-MEL-2 melanoma is -33.4% (active); in the assay with EKVX NSCLC it was 5.59% (active); with SN12C renal it was -18% (active); in the assay with UO-31 renal, -55.2% (active); with TK-10 renal, -25.7% (active); in the assay with ACHN renal it was -53.8% (active). Besides, the growth in the assay on CAKI-1 renal was -20.6% (active); in the assay on A498 renal, -85.7% (active); with CCRF-CEM leukemia, 2.16% (active); in the assay with MOLT-4 leukemia, -12.3% (active); in the assay with SR leukemia, -8.53% (active); in the assay with RPMI-8226 leukemia, -12.9% (active). The growth in the assay with OVCAR-8 ovarian is -3.45% (active); with OVCAR-5 ovarian, -20.6% (active); with SK-OV-3 ovarian it was -30.3% (active); with IGROV1 ovarian, 7.16% (active); in the assay with OVCAR-3 ovarian it was -17% (active); in the assay with HS 578T breast, -8.24% (active). Further, the growth with NCI/ADR-RES ovarian was -23.8% (active).

`Cc1cc(N2CCOCC2)nc(NCc2cc(Nc3ccnc4cc(Cl)ccc34)ccc2F)n1`: the growth is -61.6% (active) in the assay with SK-MEL-2 melanoma; 9.33% (active) in the assay on EKVX NSCLC; -72.7% (active) in the assay with SN12C renal; -50.8% (active) in the assay with UO-31 renal; -14.7% (active) in the assay with TK-10 renal; -12.9% (active) in the assay on ACHN renal. For the same molecule, the growth is 3.58% (active) in the assay with CAKI-1 renal; -57.8% (active) with A498 renal; -10.4% (active) with CCRF-CEM leukemia; -30.3% (active) in the assay with MOLT-4 leukemia; -41.3% (active) with SR leukemia; -40.4% (active) in the assay on RPMI-8226 leukemia. Moreover, the growth with OVCAR-8 ovarian is -48.9% (active); with OVCAR-5 ovarian, -17.2% (active); in the assay on OVCAR-4 ovarian it was 3.65% (active); with SK-OV-3 ovarian, -40.8% (active); in the assay on OVCAR-3 ovarian, -94.2% (active); with HS 578T breast, -14.2% (active). The growth in the assay on NCI/ADR-RES ovarian is -56.9% (active).
